From PubChem BioAssay (NCI) come the findings set out here.

Common to all, as to test: NCI-60 one-dose screen, 48 h (100 = growth as untreated, 0 = no growth, -100 = all killed)
Conditions in all cases: 10 µM unless noted

The test system of assay [1] is NCI-H23 lung.
Assay [2] has as its system NCI-H226 lung.
Assay [3] deals with NCI-H322M lung.
In assay [4] the test system is HOP-62 NSCLC.
For assay [5], the system named is NCI-H460 lung.
For assay [6], the system named is HOP-92 NSCLC.
Assay [7] deals with NCI-H522 lung.
The test system of assay [8] is A549/ATCC NSCLC.
The test system of assay [9] is 786-0 renal.
Assay [10] concerns COLO 205 colon.
In assay [11] the test system is DU-145 prostate.
The subject of assay [12] is K-562 leukemia.
The subject of assay [13] is MALME-3M melanoma.
The test system of assay [14] is MDA-MB-231 breast.
In assay [15] the test system is RXF 393 renal.
For assay [16], the system named is SF-268 CNS.
Assay [17] relates to SF-295 CNS.
In assay [18] the test system is SF-539 CNS.
Assay [19] deals with UACC-257 melanoma.
The test system of assay [20] is M14 melanoma.

The panel holds about 83,000 compounds, 20% with a hit somewhere; the sample as a whole holds those more often.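 Assay: single dose, 48 h. Readout: percent growth (0 = no net growth; negative = cell death). Active: <10.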 A number with no mark means an inactive call. Activity calls are given as the source filed them.

With `Nc1cc(C(F)(F)F)c(-c2cc(N3CCOCC3)nc(N3CCOCC3)n2)cn1`, the growth in assay [1] was -11.8% (active); in assay [2] it was -10.6% (active); in assay [3] it was -18.3% (active); in [4], -40.8% (active); in [5], -12.9% (active); in assay [6], -42.2% (active). The growth was -51.7% (active) in assay [7]; -44.8% (active) in assay [8]; -9.19% (active) in [9]; -61.3% (active) in [10]; 3.11% (active) in assay [11]; 0.801% (active) in assay [12]. Moreover, the growth in assay [13] was -60.8% (active); in assay [14] it was -1.72% (active); in assay [15], -39.7% (active); in [16], 6.65% (active); in assay [17], -46.8% (active); in assay [18] it was -57% (active). The growth in [19] was -49.5% (active); in [20] it was -62.1% (active).

For the molecule `C[C@@H]1COCCN1c1cc(C2([S@](C)(=N)=O)CC2)nc(-c2ccnc3[nH]ccc23)n1`, the growth is -1.16% (active) in [1]; 39.5% in assay [2]; 3.93% (active) in [3]; 8.86% (active) in [4]; 9.37% (active) in assay [5]; 23% in assay [6]. In addition, the growth in assay [7] is 30.9%; in assay [8] it was 8.97% (active); in assay [9], 2.08% (active); in assay [10], 42.3%; in [11] it was 17.5%; in assay [12] it was 10.8%. The growth in assay [13] was 43.1%; in assay [14] it was 48%; in assay [15], -28.4% (active); in [16] it was 43.5%; in assay [17], 19%; in assay [18] it was 1.29% (active). Further, the figures for the growth in assay [19] and in assay [20] were 52.8% and 10.6%, respectively.

Turning to `CCCNC(=O)c1cn2ncnc(Nc3cc(C(=O)NC4CC4)ccc3C)c2c1C`, the growth was 24.6% in [1]; 42.1% in assay [2]; 47.5% in assay [3]; 81.1% in assay [4]; 66.8% in assay [5]; 74.6% in assay [6]. Also, the growth in assay [7] is 79.1%; in [8] it was 63.3%; in assay [9] it was 99%; in assay [10], 88.9%; in assay [11] it was 103%; in assay [12] it was 85%. Also, the growth is 3.42% (active) in assay [13]; 79.2% in assay [14]; 40% in [15]; 88% in assay [16]; 79.5% in assay [17]; 77.3% in [18]. Also, the growth was 65.6% in assay [19] and 92.4% in [20].

`O=C(Cc1ccc(/C=C/C(=O)c2ncc[nH]2)cc1)Nc1ccc(Br)cc1`: the growth in [1] was 34.8%; in [2] it was 46.5%; in [3] it was 58.1%; in assay [4], 3.97% (active); in [5], -3.31% (active); in assay [6], 77.4%. For the same molecule, the growth in assay [7] is 13.2%; in assay [8], 39.4%; in assay [9], -27% (active); in [10], 20.7%; in assay [11] it was 19.9%; in assay [12], 1.86% (active). Also, the growth in assay [13] was 74.4%; in [14], 10%; in assay [15], 19.4%; in assay [16], 22.2%; in [17], 26.9%; in assay [18], -51.1% (active). The growth in [19] is 69.8%; in assay [20] it was 31.4%.

`COc1ccc2c(c1)cn1c3ccc(O)cc3nc(N)c21`: the growth in assay [1] was 25.5%; in [2] it was 45.2%; in assay [3] it was 40.2%; in [4] it was 25.1%; in assay [5], 8.48% (active); in assay [6] it was 17.2%. For the same molecule, the growth in assay [7] is 14.2%; in assay [8] it was 38%; in assay [9], 18.5%; in [10], 9.91% (active); in [11], 24.1%; in [12], 11.1%. Besides, the growth in [13] was 31.2%; in [14], 23.6%; in assay [15], 3.22% (active); in assay [16], 31.6%; in [17], 21.9%; in [18], -23.2% (active). Moreover, the growth in assay [19] is 60.4%; in assay [20], 10.4%.

As for `COC(=O)[C@H](Cc1ccccc1)NC(=O)[C@@H](OC)[C@@H]1Cc2cc3cc(OC4CC(OC5CC(O)C(O)C(C)O5)C(O)C(C)O4)c(C)c(O)c3c(O)c2C(=O)[C@H]1OC1CC(OC2CC(OC3CC(C)(O)C(O)C(C)O3)C(O)C(C)O2)C(O)C(C)O1` (stereo not given in full), the growth was -28.5% (active) in assay [1]; -33% (active) in assay [2]; 7.54% (active) in assay [3]; 4.37% (active) in assay [4]; 4.92% (active) in assay [5]; -17.5% (active) in assay [6]. Moreover, the growth in assay [7] was -30.7% (active); in [8] it was 6.81% (active); in assay [9] it was 0.647% (active); in [10], -36.7% (active); in assay [11] it was 11.8%; in [12], 5.63% (active). In addition, the growth was -54.8% (active) in assay [13]; -8.99% (active) in [14]; -75% (active) in assay [15]; -2% (active) in [16]; -9.46% (active) in assay [17]; -35.7% (active) in [18]. Besides, the growth was -16.2% (active) in assay [19] and -60.8% (active) in [20].

For the molecule `C=CCn1c(=O)c2cnc(Nc3ccc(N4CCN(C)CC4)cc3)nc2n1-c1cccc(C(C)(C)O)n1`, the growth in [1] was 2.22% (active); in assay [2], 40%; in assay [3], 14.1%; in assay [4], 2.56% (active); in assay [5], 12%; in assay [6], 49.2%. Besides, the growth is -45.8% (active) in assay [7]; 15.9% in assay [8]; 14% in [9]; -29.5% (active) in assay [10]; 17.2% in assay [11]; 1.55% (active) in [12]. The growth in assay [13] was 44.8%; in [14], 9.62% (active); in assay [15], -27.1% (active); in assay [16], 30.7%; in assay [17], 34.8%; in assay [18] it was -26.3% (active). The growth was 46.1% in assay [19] and 9.79% (active) in assay [20].

With `Cc1cc2c(F)c(Oc3ncnn4cc(OC[C@@H](C)OC(=O)[C@H](C)N)c(C)c34)ccc2[nH]1`, the growth in assay [1] was 27.6%; in assay [2], 50.2%; in [3] it was 41.1%; in assay [4], 34.8%; in assay [5], 38.7%; in [6], 39.2%. Besides, the growth was 58.1% in assay [7]; 35.8% in assay [8]; 72.3% in assay [9]; -6.99% (active) in assay [10]; 66.5% in assay [11]; 41.5% in assay [12]. Further, the growth in assay [13] was 11.4%; in assay [14], 39.8%; in assay [15] it was 43.8%; in assay [16], 74.7%; in assay [17], 77.6%; in [18], 73.5%. Further, the growth in assay [19] was -15.9% (active); in assay [20] it was 16.3%.
